In PubChem BioAssay AID504582 (Broad Institute, 2011):
Where “and” joins values, the source holds several entries; their conditions need not be identical. Equal values may be shown once. In all, about 340,000 compounds went through this assay and about 2,300 (0.68%) were called active. This is one part of a sample in which actives are shown more often than they occur. Cut-off read from the data, not from the text of the source: active = growth rescue above about 28% (passing the limit was not always enough); inconclusive = no clear call, values can overlap the other calls.

Test: rescue of yeast from PfHsp40 toxicity, primary screen, S. cerevisiae, ATP luminescence (AID 504582);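 note: yeast W303a lacking pdr1 and pdr3 grown in galactose medium; growth measured after three days at 30 °C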
Settings: S. cerevisiae expressing PfHsp40, growth rescue, at 12.5 µM, stronger effect = higher value
For `COc1ccc(NC(=O)N2CCCC(c3nc(-c4ccc(F)cc4)no3)C2)cc1` (stereo not given), the growth rescue was 0.883% (inactive).
For `CCNC(=O)c1cnn(-c2ccccc2)c1-c1ccccc1`, the growth rescue was -3.15% (inactive).
With `COc1ccc(N2CCN(C(=O)CCNC(=O)c3ccc(Br)cc3)CC2)cc1` the growth rescue was 156% (active).
In the case of `CN(C)CCCn1c(SCCN2C(=O)c3ccccc3C2=O)nc2ccccc2c1=O`, the growth rescue is reported as -0.077% (inactive).
With `CCOc1ccccc1N(CC(=O)NC1CCCCC1)C(=O)CCCC(=O)Nc1ccccn1` the growth rescue was 0.515% (inactive).
For `CN1CCN(C(=O)N2c3ccccc3CCc3ccccc32)CC1`, the growth rescue was -1.45% (inactive).
In the case of `COC(=O)C1(C)NC(c2ccccc2OC)C2C(=O)N(c3ccccc3)C(=O)C21` (stereo not given), the growth rescue is reported as -1.44% (inactive).
For `O=C(CNC(=O)c1ccc(-c2ccccc2)cc1)OCc1ccc(Cl)cc1`, the growth rescue was -0.241% (inactive).
In the case of `O=C(OCC(=O)c1c[nH]c2ccccc12)c1cccc(O)c1`, the growth rescue is reported as -0.5% (inactive).
For `CN(CCOc1ccc(Br)cc1)CC(=O)Nc1cccc(S(=O)(=O)NC2=NCCC2)c1`, the growth rescue was -0.17% (inactive).
With `COc1ccc(NC(=O)N2CCCC2C(=O)NCc2ccccc2Cl)cc1` (stereo not given) the growth rescue was -2.16% (inactive).
In the case of `Cc1cc(C)n(CC(O)COc2ccc(C(C)(C)C)cc2)n1` (stereo not given), the growth rescue is reported as 0.193% (inactive).
In the case of `COc1ccc(C(=O)COC(=O)COc2ccc(C)c(C)c2)cc1`, the growth rescue is reported as 0.0365% (inactive).
For `Cc1ccc(C)c2[nH]c(=O)c(CN(Cc3cccnc3)C(=S)NCc3ccco3)cc12`, the growth rescue was 0.529% (inactive).
With `COC(=O)Cc1ccc(NC(=S)NCc2ccco2)cc1` the growth rescue was -0.043% (inactive).
For `Cc1onc(-c2ccccc2)c1C(=O)Nc1ccccc1C#N`, the growth rescue was -0.716% (inactive) and 0.99% (inactive).
In the case of `CN1CCN(c2nc(Nc3ccc(O)cc3)nc3ccccc23)CC1`, the growth rescue is reported as -0.529% (inactive).
In the case of `O=C(CCc1nc2sc3c(c2c(=O)[nH]1)CCCC3)NCC(=O)Nc1ccccc1Br`, the growth rescue is reported as -1.97% (inactive).
With `COc1ccccc1/C=N/N1CCN(Cc2ccccc2Cl)CC1` the growth rescue was -1.43% (inactive).
With `CC12CCC(C(=O)N(NC(=O)c3ccccc3O)C1=O)C2(C)C` (stereo not given) the growth rescue was 64.6% (active).
With `Cn1nccc1NC(=O)Nc1ccc(OC(F)(F)F)cc1` the growth rescue was -0.0415% (inactive).
For `COc1ccc(N)c(C)c1`, the growth rescue was -0.552% (inactive).
With `C=CCNc1nc(Nc2ccc(Cl)cc2)nc(OC)n1` the growth rescue was 0.232% (inactive).
In the case of `COc1cccc(/C=N/Nc2ncc(C(F)(F)F)cc2Cl)c1O`, the growth rescue is reported as 233% (active).
With `Cc1cc(Cl)nc(NC(=O)Nc2cccc(Cl)c2)n1` the growth rescue was -0.042% (inactive).
With `O=C(O)CN1c2cccc3cccc(c23)S1(=O)=O` the growth rescue was 0.021% (inactive).
In the case of `O=C(N/N=C\c1ccc(Br)cc1)c1ccc(Cn2cccn2)o1`, the growth rescue is reported as 0.111% (inactive).
In the case of `CCOc1ccc(NC(=O)C2CCN(C(=O)N3CCOc4ccccc43)CC2)cc1`, the growth rescue is reported as 2.49% (inactive).
In the case of `CCCCNC(=S)N/N=C1\CCCCc2ccccc21`, the growth rescue is reported as 63.9% (active).
In the case of `CCCc1nc2scc(-c3ccc(C)cc3)c2c(=O)n1N`, the growth rescue is reported as 0.943% (inactive).
With `Cc1no[n+]([O-])c1COc1ccccc1/C=C1\NC(=S)NC1=O` the growth rescue was 0.211% (inactive).
For `CC(C)(C)CC(C)(C)NCC(O)COCCOc1ccc(Br)cc1` (stereo not given), the growth rescue was 0.077% (inactive).
With `COc1ccc2c(c1)c1ncn(Cc3ccccn3)c(=O)c1n2C` the growth rescue was -0.652% (inactive).
With `CC(C)c1ccc(Nc2nnc(SCC(=O)c3nnc(-c4ccccc4)o3)s2)cc1` the growth rescue was 200% (active).
With `COc1cc(NC(=O)COc2ccccc2Cl)ccc1NC(=O)C(C)C` the growth rescue was 1.17% (inactive).
In the case of `O=C(NNC(=O)c1ccccc1O)c1ccccc1O`, the growth rescue is reported as 68% (active).
With `CN(C)C(=O)CCC(=O)N1CCCCC1C(=O)Nc1ccc(Oc2ccccc2F)cc1` (stereo not given) the growth rescue was 141% (active).
With `CC(Sc1nnc(-c2cccs2)n1C1CC1)C(=O)NCC1CCCO1` (stereo not given) the growth rescue was -0.606% (inactive).
With `NC(=O)C1CCN(C(=O)c2cn(-c3ccccc3)nc2-c2cccnc2)CC1` the growth rescue was -1.23% (inactive).
With `Nc1ccc(C(=O)Nc2ccccc2N)cc1` the growth rescue was 0.192% (inactive).
With `O=C(CN1C(=O)NC2(CCCC2)C1=O)Nc1ccc(F)c(F)c1F` the growth rescue was -0.549% (inactive).
In the case of `CCOC(=O)Cc1csc(SCC(=O)Nc2ccc(C)cc2F)n1`, the growth rescue is reported as 0.85% (inactive).
For `COC(=O)Cc1cc(=O)n(-c2nc3ccccc3s2)[nH]1`, the growth rescue was 103% (active).
In the case of `O=S(=O)(Cc1ccccc1)c1nc2ccccc2n1Cc1ccccn1`, the growth rescue is reported as -1.91% (inactive).
For `Cc1ccc(C)c(C(=O)N2CCC(n3nccc3NC(=O)C3CC3)CC2)c1`, the growth rescue was -0.915% (inactive).
In the case of `O=C(O)CCCCOn1ccnc1`, the growth rescue is reported as -2.14% (inactive).
With `CC(=NCc1ccc2c(c1)OCO2)C1=C(O)c2ccccc2C1=O` the growth rescue was 47.2% (active).
With `Cc1ccc(OCC(O)CN2CCN(CC(O)COc3ccc(C)cc3Cl)CC2)c(Cl)c1` (stereo not given) the growth rescue was 65.8% (active).
In the case of `Cc1ccc2[nH]c(C)c(CCNC(=O)NC3CCCCC3)c2c1`, the growth rescue is reported as -0.354% (inactive).
With `O=C(NCCN1CCOCC1)c1cc(Sc2cccc(Cl)c2)nc2ccccc12` the growth rescue was 1.79% (inactive).
For `CCN([C@H](CO)C(C)C)S(=O)(=O)c1ccccc1Br`, the growth rescue was -0.487% (inactive).
In the case of `Cc1cc(NC(=O)CSCc2nc(-c3cccc(Cl)c3)oc2C)no1`, the growth rescue is reported as -0.561% (inactive).
In the case of `O=C(O)c1c(NC(=O)N2CCCC2)sc2c1CCCC2`, the growth rescue is reported as 232% (active).
With `O=C(NCC1COc2ccccc2O1)C1(c2ccccc2)CCCC1` (stereo not given) the growth rescue was 2.05% (inactive).
With `O=C(O)c1ccc(N/N=C/c2cn(-c3ccccc3)nc2-c2cccs2)cc1` the growth rescue was 0.668% (inactive).
In the case of `CCC(=O)Nc1sc(C(=O)Nc2ccccc2)c(C)c1C(=O)OC`, the growth rescue is reported as 4.36% (inactive).
For `COc1ccc(CS(=O)/C(Cl)=C(/Cl)C(=O)Nc2ccc(OC)nc2)cc1` (stereo not given), the growth rescue was 81.6% (active).
With `CCOC(=O)c1cnc(Nc2nc3ccccc3o2)nc1CSC(=S)N1CCCCC1` the growth rescue was -0.518% (inactive).
In the case of `O=C(c1noc2c1CCCC2)N1CCc2ccccc2C1`, the growth rescue is reported as -0.161% (inactive).
In the case of `O=C(NNC(=S)NC(=O)c1cn(-c2ccccc2)nc1-c1ccccc1)c1ccncc1`, the growth rescue is reported as 117% (active).
